The list is not random: actives were taken first. Their share in the collection is about 2.1%.
CHT allo act = CHT positive allosteric modulators, primary screen, cell-based, membrane potential dye, choline EC20. High affinity choline transporter 1 (Homo sapiens), Q9GZV3. B-score at 10 µM. AID 488977, 2010. actives 0.49% (n = 310,000). CHT-expressing cells; hits give high values; LV-AA mutant CHT in HEK293 cells;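 active = initial fluorescence not abnormally high and integrated response B-score, plate-corrected, over 3 SD above library mean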
EP2 modulator = EP2 receptor modulators, cAMP readout, primary screen, cell-based, HTRF cAMP, PGE2 stimulation; Prostaglandin E2 receptor EP2 subtype (Homo sapiens), P43116; EP2-expressing cells, cAMP HTRF FRET, PGE2 co-stimulation; induction, % at 25 µM; actives 0.83% (n = 260,000);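 active = compounds whose cAMP rise, as percent of the full-agonist control response, exceeds 60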;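 also: rat C6 glioma line stably carrying human EP2 under a CMV promoter; the protocol text gives 20 µM as final concentration; 100% = response of wells given 1 µM PGE2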
Target sequence (P43116 whole entry, looked up): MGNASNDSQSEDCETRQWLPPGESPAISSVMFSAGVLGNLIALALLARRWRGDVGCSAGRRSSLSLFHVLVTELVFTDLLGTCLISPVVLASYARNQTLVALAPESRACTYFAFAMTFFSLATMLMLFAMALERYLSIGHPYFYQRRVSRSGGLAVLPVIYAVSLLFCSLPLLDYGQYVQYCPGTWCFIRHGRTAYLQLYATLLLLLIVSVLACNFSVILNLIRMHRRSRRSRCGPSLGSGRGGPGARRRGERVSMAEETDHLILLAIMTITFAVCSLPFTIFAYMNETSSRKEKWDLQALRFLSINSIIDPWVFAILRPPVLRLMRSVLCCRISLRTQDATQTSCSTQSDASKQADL
PGE2 EP2 inh = human EP2 receptor antagonists, primary screen, TR-FRET cAMP, C6 glioma cells | AID 1422, 2008 | C6 glioma cells expressing human EP2; cells stimulated with saturating PGE2 | Prostaglandin E2 receptor EP2 subtype (Homo sapiens), P43116 | actives 0.52% (n = 260,000) | inhibition, % at 25 µM;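 active = percent inhibition above 40 after rounding to a whole number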;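 also: rat C6 glioma host cells with rolipram phosphodiesterase inhibitor present; the protocol text gives 20 µM as final concentration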
CHT inh = inhibitors of human choline transporter CHT; B-score at 10 µM; CHT-expressing cells, membrane potential dye, choline response; hits give low values; actives 0.86% (n = 310,000); AID 488975, 2010; High affinity choline transporter 1 (Homo sapiens), Q9GZV3;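 active = B-score over 3 SD under the library average, and starting fluorescence ratio not unusually high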;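 also: choline stimulus applied at its EC90 after an EC20 pre-addition; B-score computed on integrated fluorescence ratio after choline addition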
CHT act confirm = CHT activators, confirmation, cell-based, membrane potential dye, duplicate | AID 504833, 2011 | CHT-expressing cells, membrane potential dye fluorescence (FDSS); % of choline EC20–EC90 response window; HEK293 expressing CHT LV-AA mutant; choline added at its EC20 | shares compounds with CHT allo act | activation, % at 10 µM | actives 91% (n = 2,500);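 active = primary screen active, with duplicate mean activation above negative control mean plus 3 SD, cut at about 11% in these data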
HEK293 MP dye = membrane potential response in parental HEK293 cells, counter-screen for CHT activator project, cell-based, membrane potential dye | shares compounds with CHT allo act | actives 62% (n = 2,500) | ratio readout change at 10 µM, hits read low | AID 623908, 2012 | membrane potential dye fluorescence (FDSS); measured after EC20 choline addition;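 active = duplicate-averaged ratio beyond 3 SD from buffer wells, up or down, though filed actives are nearly all decreases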
* hit, by the source's call; ! = not active in a repeat.

`COC(=O)C1=C(C)N(Cc2ccccc2)C(=O)N[C@H]1c1cccc(C(F)(F)F)c1` gave CHT allo act inactive, EP2 modulator 13, PGE2 EP2 inh 14 and CHT inh inactive.
`COC(=O)CNC(c1ccccc1)c1cc(Br)ccc1NC(=O)CNC(=O)OCc1ccccc1` (stereo unspecified) gave CHT allo act 6.3*, EP2 modulator 57, PGE2 EP2 inh 3, CHT inh inactive, CHT act confirm 47* and HEK293 MP dye inactive.
For Cc1ccc(-c2c[n+](Cc3cccc(Cl)c3)c3n2CCC3)cc1 the results were CHT allo act 8*, EP2 modulator 5, PGE2 EP2 inh 4, CHT inh inactive, CHT act confirm 56* and HEK293 MP dye -40*.
Screening CCOC(=O)c1sc2ncnc(N3CCN(C)CC3)c2c1C returned CHT allo act inactive, EP2 modulator 11, PGE2 EP2 inh 3, CHT inh inactive, CHT act confirm 30* and HEK293 MP dye -41*.
For c1ccc(Cn2ncc3c(N4CCOCC4)ncnc32)cc1 the results were CHT allo act inactive, EP2 modulator 20, PGE2 EP2 inh 7 and CHT inh inactive.
For O=C(CCN1Cc2ccccc2C1=O)NC1(c2cccc(F)c2)CCCC1 the results were EP2 modulator -31 and PGE2 EP2 inh 6.
Screening Cc1ccc(C[n+]2cccc(-c3ccccc3)c2)c(C)c1 returned CHT allo act 8.4*, EP2 modulator 31, PGE2 EP2 inh 12, CHT inh inactive, CHT act confirm 59* and HEK293 MP dye inactive.
`N=c1c2c3c(sc2nc2n1CCC2)CCCC3` gave CHT allo act inactive, EP2 modulator -12, PGE2 EP2 inh 2, CHT inh inactive, CHT act confirm 48* and HEK293 MP dye -40*.
COc1cccc(C(=O)N2c3cc(C)ccc3OCC2C(C)(C)C)c1 (stereo unspecified) was read as CHT allo act inactive and CHT inh inactive.
For COCCNc1nc(SC)nc2sc3c(c12)CCN(C)C3 the results were CHT allo act 7.1*, CHT inh inactive, CHT act confirm 38* and HEK293 MP dye -44*.
Screening COCCNC(=O)C(c1ccc(F)cc1)N(C(=O)CCC(=O)Nc1ccccn1)C1CCCCC1 (stereo unspecified) returned CHT allo act inactive and CHT inh inactive.
Cc1cc(NCc2ccco2)nc2cc(O)ccc12 was read as CHT allo act 8.6*, EP2 modulator 1, PGE2 EP2 inh 13, CHT inh inactive, CHT act confirm 29* and HEK293 MP dye -42*.
`O=C(CSc1ncnc2scc(-c3ccccc3)c12)N1CCN(c2ccccc2F)CC1` gave CHT allo act inactive, EP2 modulator 13, PGE2 EP2 inh 7, CHT inh inactive, CHT act confirm 42* and HEK293 MP dye inactive.
For CCC(=O)Nc1ccc(NC(=O)CSc2nc3c(C)cc(C)cc3cc2C)cc1C the results were EP2 modulator -14 and PGE2 EP2 inh 12.
O=[N+]([O-])c1ccc(OC/C=C2\Oc3ccc([N+](=O)[O-])cc3C2N2CCOCC2)cc1 (stereo unspecified) was read as CHT allo act 7.5*, EP2 modulator -8, PGE2 EP2 inh -4, CHT inh inactive, CHT act confirm 30* and HEK293 MP dye inactive.
For CCn1c(SCC(=O)Nc2ccc(N)cc2)nnc1C1CCCCC1 the results were EP2 modulator -2 and PGE2 EP2 inh 7.
Screening COc1cc(NC(=O)c2ccco2)c(OC)cc1NC(C)=O returned EP2 modulator 22 and PGE2 EP2 inh 5.
For CCOC(=O)c1c(NC(=O)C2C3C=CC(C3)C2C(=O)O)sc2c1CC(C)CC2 (stereo unspecified) the results were CHT allo act inactive, EP2 modulator 13, PGE2 EP2 inh 13 and CHT inh inactive.
Screening CCc1ccccc1NC(=O)c1ccc(-c2csc(C)n2)cc1 returned CHT allo act inactive, CHT inh inactive, CHT act confirm 7 and HEK293 MP dye inactive.
For CCCCCN1C2=NCCN2c2ccccc21 the results were CHT allo act inactive, EP2 modulator 6, PGE2 EP2 inh 10, CHT inh inactive, CHT act confirm 34* and HEK293 MP dye -31*.
For Cn1c(/C=N/n2cnnc2)nc2ccccc21 the results were CHT allo act 6.5*, EP2 modulator 0, PGE2 EP2 inh 11, CHT inh inactive, CHT act confirm 60* and HEK293 MP dye -48*.
Screening Cc1c2ccccc2cc(Cc2ccccc2)[n+]1C returned CHT allo act 6.7*, CHT inh inactive, CHT act confirm 68* and HEK293 MP dye -76*.
For Cc1ccc(N(C)C(=O)C2CCCN2S(=O)(=O)c2ccc3c(c2)n(C)c(=O)c(=O)n3C)cc1 (stereo unspecified) the results were CHT allo act 6.5*, EP2 modulator 15, PGE2 EP2 inh 11, CHT inh inactive, CHT act confirm 24* and HEK293 MP dye -44*.
For CN(C)C(CNC(=O)c1cnn(-c2ccc(F)cc2)c1)c1ccccc1F (stereo unspecified) the results were EP2 modulator -28 and PGE2 EP2 inh 7.
Cn1c(=O)c(=O)n(C)c2cc(S(=O)(=O)N3CCN(C4CCCCC4)CC3)ccc21 was read as CHT allo act 13*, EP2 modulator 2, PGE2 EP2 inh 8, CHT inh inactive, CHT act confirm 106* and HEK293 MP dye -50*.
`COc1ccc(CC(=O)N2CCC(n3nc(-c4ccco4)ccc3=O)CC2)cc1` gave EP2 modulator -10.
Screening COc1ccccc1CCNCc1cc2c(C)nn(-c3ccccc3)c2[nH]c1=O returned EP2 modulator -30 and PGE2 EP2 inh 19.
CCOC(=O)c1c(CN2CCOCC2)n(C)c2cc(Br)c(O)c(CN(C)C)c12 was read as CHT allo act 7.4*!, EP2 modulator 12, PGE2 EP2 inh 7, CHT inh inactive, CHT act confirm 45* and HEK293 MP dye -33*.
For CCOC(=O)Nc1cccc(C(=O)O)c1 the results were CHT allo act inactive, EP2 modulator 13, PGE2 EP2 inh 9 and CHT inh inactive.
COc1ccc(S(=O)(=O)N2C3CCC2CC(=O)NC3)cc1 (stereo unspecified) was read as EP2 modulator -2.

Source: PubChem
